This is an account of results in PubChem BioAssay AID602346 (Broad Institute, 2012).

Out of some 340,000 compounds screened, about 1,200 (0.35%) were called active. The sample holds actives, similar compounds and a random draw of the others, so the mix is not that of the screen. Rule as the data show it: active = inhibition above about 50% (passing the limit was not always enough); inconclusive = no clear call, values can overlap the other calls; inactive = below about 31%.

A short description of this assay: blockers of Vif multimerization in cells – imaging, HEK293T, single point, primary screen (AID 602346). The settings on record: Vif self-association by quenched fluorescence, 24 h, at 7.49 µM, hits give high values.
What is called inhibition is the relative decrease from the control value, in per cent. Consider `CCOC(=O)c1ccc(N/C(=N/S(=O)(=O)c2ccccc2)c2ccccc2)cc1`, for which the inhibition was -4.64% (inactive). For the compound `COc1ccc(Br)c(Cn2c(C)c(C(=O)NCc3cccs3)sc2=O)c1`, the inhibition was 1.02% (inactive). For `O=CNc1cc(-c2ccc(C(=O)N3CCOCC3)cc2)cn2c(-c3ccc(F)cc3)cnc12`, the inhibition is 6.34% (inactive).

For `O=C(c1ccco1)N1CCN(CCOc2ccccc2)CC1`, the inhibition is 3.05% (inactive). In the case of `Cc1ccc(CNC(=O)c2ccc3c(c2)S(=O)(=O)c2ccccc2C3=O)cc1`, the inhibition is 5.37% (inactive).

Turning to `O=c1[nH]c2ccccc2n1C1CCN(CCOc2ccccc2)CC1`, the inhibition was -4.07% (inactive). Consider `NC(c1csc(NC(=O)Nc2cccc(C(F)(F)F)c2)n1)C1CCCCC1` (configuration not stated), for which the inhibition was -1.56% (inactive). With `C#Cc1ccc(NC(=O)C2(C)CCN2C(=O)Cc2ccc(-c3ccccc3)cc2)cc1` (configuration not stated), the inhibition is -14.6% (inactive). Next, `O=C(NCc1cccc(Cl)c1)C1CCC(=O)N(C2CC2)C1` (configuration not stated): -0.951% (inactive); `Cc1cc(C)c2c(-c3ccc(F)cc3)c(C#N)c(=O)n(C)c2n1`: 54.6% (active). In the case of `CN(C)C(=O)CCc1ccc2c3c([nH]c2c1)[C@]1(CCc2ccccc2)[C@@H](C(=O)N2CCCCC2)C[C@H](CC(=O)NCCC2=CCCCC2)C(=O)N1CC3`, the inhibition was 2.36% (inactive). Turning to `COC(=O)c1ccc(NCc2cc(O)ccc2O)cc1`, the inhibition was 101% (active). `Cc1cc(=O)oc2c3c(cc(OCC(=O)NCC(O)c4ccccc4)c12)OC(C)(C)CC3` (configuration not stated): the inhibition is -17% (inactive).

Consider `Cc1ccc(C(NC(=O)C2CCN(CCOc3ccc(Cl)cc3Cl)CC2)c2ccccn2)cc1` (configuration not stated), for which the inhibition was 4.63% (inactive). Next, `CC1(C(=O)NCc2ccc(F)c(F)c2)Cc2c(-c3ccc4c(c3)OCO4)ccnc2O1` (configuration not stated): -5.82% (inactive); `CN(Cc1ccc(C(F)(F)F)cc1)C(=O)[C@H]1O[C@@H](n2cnc3c(N)ncnc32)[C@H](O)[C@@H]1O`: -5.61% (inactive). Regarding `CC1CCN(c2ccc3c(c2)S(=O)(=O)c2cc(C(=O)O)ccc2C3=O)CC1`, the inhibition is -0.214% (inactive). As to `O=C1C=C(NS(=O)(=O)c2ccccc2)C(=O)c2ccccc21`, the inhibition was 5.11% (inactive). On to `CC(C)(C)Oc1ncc(Br)c(OC(C)(C)C)n1`, for which the inhibition is 61.1% (active). The figure for `COc1ccc(CC(NC(C)=O)C(=O)NC2CCN(C(=O)C3CC3)CC2)cc1OC` (configuration not stated) is -0.652% (inactive); for `O=C(c1ccc(N2CCCC2=O)cc1)N1CCN(c2ccc(C(F)(F)F)cc2[N+](=O)[O-])CC1` it is -4.95% (inactive); for `CCc1nc2ccc(C(=O)Nc3cc(-c4ccccc4)ccc3OC)cn2c1N(CC)CC(=O)N(C)C` it is -11.6% (inactive).

For the compound `CC(=O)Nc1ccc(NC(=O)COc2ccccc2C(=O)Nc2cccc(Cl)c2Cl)cc1`, the inhibition is 146% (active).

In the case of `O=C(NCc1cccnc1)c1ccccc1NC(=O)c1c(F)cccc1F`, the inhibition was -6.43% (inactive). `CN(Cc1ccccc1)C(=O)CCC1CCN(C(=O)c2ccco2)CC1`: the inhibition was 132% (active). For `CC(C)c1cccc(-c2csc(C(O)c3ccccc3)n2)c1` (configuration not stated), the inhibition is -7.2% (inactive). As for `CCCOc1ccc(F)cc1-c1cc(C(=O)NCc2ccc(F)cc2)[nH]n1`, the inhibition was 14.3% (inactive). Next, `OC(c1cc(Cl)cc(Cl)c1)c1ncc(-c2ccccc2C(F)(F)F)[nH]1` (configuration not stated): 7.62% (inactive). `COc1cccc(OCCOc2cccc(/C=N/n3cnnc3)c2)c1`: the inhibition is 11.7% (inactive). `O=C1[C@H]2[C@@H](c3ccc(C(F)(F)F)cc3)N[C@]3(CCCN(Cc4ccc(Br)cc4)C3=O)[C@H]2C(=O)N1Cc1ccccc1`: the inhibition was 1.02% (inactive).

For the compound `NCCCNC(=S)NCCCN(Cc1ccc(Cl)cc1)c1ccc(Br)cn1`, the inhibition is -10.7% (inactive). In the case of `COc1ccc(NC2CCCN(C(=O)c3ccccc3-c3ncc[nH]3)C2)cc1` (configuration not stated), the inhibition was 10.8% (inactive).
